Results on 37 compounds are retold here after PubChem BioAssay (NCI).

This is part of a sample that, as a whole, favours compounds with a hit. Of some 83,000 tested, about 20% had one in any assay.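 Cell lines were cultured in 96-well plates, exposed to a single compound concentration, and assessed for percent growth 48 hours later.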 Activity calls are given as the source filed them. Rule for the calls: active = growth percent below 10; inactive = the rest.

In one assay the test system is IGROV1 ovarian. Kind of assay: NCI-60 one-dose screen, 48 h (100 = growth as untreated, 0 = no growth, -100 = all killed). As to conditions: 10 µM unless noted.
Regarding `N#CC1(O)CCCCC1`, the growth is 101% (inactive).
The same measure, in the same setting: under `CCCCCCCCNC(=O)C(C)C` stands 107% (inactive); under `NNc1ncccn1`, 111% (inactive); under `COc1ccc(/C=C\C(=O)/C=C/c2ccc(OC)cc2)cc1`, 92.3% (inactive).
For `CC(=O)c1ccc(C)cc1`, the growth was 98.1% (inactive).
In the case of `O=C(Nc1ccc([N+](=O)[O-])cc1)C(=O)Nc1ccc([N+](=O)[O-])cc1`, the growth was 105% (inactive).
Still for that read-out and setting: under `NC(CSSCC(N)C(=O)O)C(=O)O` (stereo not drawn) stands 31.8% (inactive); under `CC(C)C(C)(C)C(=O)C(C)(C)C(C)(C)C`, 105% (inactive); under `C=C1C(=O)C2CCN1CC2`, 122% (inactive).
Same read-out and setting: under `O=[N+]([O-])c1c(Cl)ncnc1Cl` stands 117% (inactive); under `CCCCCCCCCCCCCCCCCCSC(=N)N`, 70.5% (inactive).
On the same count and under the same terms, for `O=Cc1ccc(O)c(O)c1` the value was 88.8% (inactive).
As for `O=[n+]1ccn([O-])c2ccccc21`, the growth is 106% (inactive).
In the case of `Nc1ccc(F)c(Cl)c1F`, the growth is 116% (inactive).
The same measure, in the same setting: for `S=C(NCc1ccccc1)N1CCC(CCCC2CCN(C(=S)NCc3ccccc3)CC2)CC1` the value was 117% (inactive); for `O=C(CC(CC(=O)c1ccccc1)c1ccccn1)c1ccccc1`, 96.8% (inactive); for `CC(=O)OC/C(C)=C\CC(C)COC(C)=O` (stereo not drawn), 106% (inactive).
On to `COc1cccc(N=CNc2cccc(OC)c2)c1`, for which the growth was 96.7% (inactive).
As for `O=C(Nc1c(Cl)cc(Cl)cc1Cl)ON=C1CCCCC1`, the growth is 109% (inactive).
Still for that read-out and setting: under `Cc1nc(C)c(C(=O)O)cc1C(=O)O` stands 124% (inactive); under `C=CC(C)C(C)(C)O` (stereo not drawn), 102% (inactive).
The same measure, in the same setting: for `CCC(/C=C\C(C)=O)CC` the value was 115% (inactive); for `COC(=O)c1ccccc1C(=O)c1c(C)cc(C)cc1C`, 98.5% (inactive); for `CC(=O)c1cccc(N(C)S(=O)(=O)c2ccc(C)cc2)c1`, 82.5% (inactive).
Same read-out and setting: for `O=C1CSc2ccccc2N1` the value was 105% (inactive).
Regarding `Cn1c(=O)c2[nH]c(CCCCC(=O)O)nc2n(C)c1=O`, the growth was 110% (inactive).

The next assay concerns OVCAR-3 ovarian. The description is as above. The note with it: 10 µM unless noted.
For the compound `Cc1cc(C(=O)NN)c(C#N)c(=O)[nH]1`, the growth is 112% (inactive).
The same measure, in the same setting: under `O=C(Nc1ccc([N+](=O)[O-])cc1)C(=O)Nc1ccc([N+](=O)[O-])cc1` stands 103% (inactive); under `NC(CSSCC(N)C(=O)O)C(=O)O` (stereo not drawn), 4.66% (active).
Same read-out and setting: for `CC12CCC3c4ccc(O)cc4CCC3C1CCC2=O` (stereo not drawn) the value was 112% (inactive).
Same read-out and setting: for `CC(=O)CSc1ncnc2nc[nH]c12` the value was 91.5% (inactive); for `CCCCCCCCCCCCCCCCCCSC(=N)N`, 89.5% (inactive); for `O=Cc1ccc(O)c(O)c1`, 96.3% (inactive).
Consider `O=[n+]1ccn([O-])c2ccccc21`, for which the growth was 101% (inactive).
For `Nc1ccc(F)c(Cl)c1F`, the growth is 111% (inactive).
Take `Clc1ncnc2nc[nH]c12`: the growth was 98.1% (inactive).
Still for that read-out and setting: for `CC(C)Sc1ncnc2nc[nH]c12` the value was 120% (inactive); for `NNc1ncnc2nc[nH]c12`, 79% (inactive).
Consider `CCOC(=O)CNC`, for which the growth was 111% (inactive).
The same measure, in the same setting: under `C=CC1=NC(C)(C)CC(C)O1` (stereo not drawn) stands 113% (inactive).
Regarding `O=C(CC(CC(=O)c1ccccc1)c1ccccn1)c1ccccc1`, the growth was 106% (inactive).
Take `CC(=O)OC/C(C)=C\CC(C)COC(C)=O` (stereo not drawn): the growth is 112% (inactive).
Same read-out and setting: for `COc1cccc(N=CNc2cccc(OC)c2)c1` the value was 102% (inactive); for `COC(=O)c1ccccc1C(=O)c1c(C)cc(C)cc1C`, 103% (inactive); for `Cc1ccc(O)c(N)c1`, 118% (inactive).
Consider `CC(=O)c1cccc(N(C)S(=O)(=O)c2ccc(C)cc2)c1`, for which the growth is 105% (inactive).

Another assay has as its system HS 578T breast. Described as above. As to conditions: 10 µM unless noted.
On to `CCCCCCCCNC(=O)C(C)C`, for which the growth is 97.1% (inactive).
The same measure, in the same setting: for `NNc1ncccn1` the value was 91.5% (inactive); for `Cc1cc(C(=O)NN)c(C#N)c(=O)[nH]1`, 121% (inactive).
Same read-out and setting: under `CC(=O)c1ccc(C)cc1` stands 94.9% (inactive).
Same read-out and setting: for `O=C(Nc1ccc([N+](=O)[O-])cc1)C(=O)Nc1ccc([N+](=O)[O-])cc1` the value was 95% (inactive); for `NC(CSSCC(N)C(=O)O)C(=O)O` (stereo not drawn), 50.3% (inactive); for `CC(C)C(C)(C)C(=O)C(C)(C)C(C)(C)C`, 93.9% (inactive).
For the compound `C=C1C(=O)C2CCN1CC2`, the growth was 101% (inactive).
In the case of `CC12CCC3c4ccc(O)cc4CCC3C1CCC2=O` (stereo not drawn), the growth is 104% (inactive).
The same measure, in the same setting: for `CC(=O)CSc1ncnc2nc[nH]c12` the value was 116% (inactive).
Same read-out and setting: under `CCCCCCCCCCCCCCCCCCSC(=N)N` stands 100% (inactive).
On to `O=Cc1ccc(O)c(O)c1`, for which the growth was 133% (inactive).
The same measure, in the same setting: under `O=[n+]1ccn([O-])c2ccccc21` stands 89.4% (inactive); under `Nc1ccc(F)c(Cl)c1F`, 96.4% (inactive); under `S=C(NCc1ccccc1)N1CCC(CCCC2CCN(C(=S)NCc3ccccc3)CC2)CC1`, 108% (inactive).
Same read-out and setting: for `Clc1ncnc2nc[nH]c12` the value was 98% (inactive); for `CC(C)Sc1ncnc2nc[nH]c12`, 139% (inactive); for `NNc1ncnc2nc[nH]c12`, 84.8% (inactive).
`CCOC(=O)CNC`: the growth is 121% (inactive).
Same read-out and setting: under `C=CC1=NC(C)(C)CC(C)O1` (stereo not drawn) stands 107% (inactive).
On the same count and under the same terms, for `O=C(CC(CC(=O)c1ccccc1)c1ccccn1)c1ccccc1` the value was 84.8% (inactive); for `CC(=O)OC/C(C)=C\CC(C)COC(C)=O` (stereo not drawn), 100% (inactive).
Regarding `OCc1cccnc1`, the growth is 97.2% (inactive).
Still for that read-out and setting: under `COc1cccc(N=CNc2cccc(OC)c2)c1` stands 105% (inactive); under `O=C(Nc1c(Cl)cc(Cl)cc1Cl)ON=C1CCCCC1`, 99.3% (inactive); under `Cc1nc(C)c(C(=O)O)cc1C(=O)O`, 124% (inactive).
Consider `C=CC(C)C(C)(C)O` (stereo not drawn), for which the growth was 96.3% (inactive).
Same read-out and setting: under `CCC(/C=C\C(C)=O)CC` stands 102% (inactive).
The same measure, in the same setting: under `O=[N+]([O-])c1ccc(-c2nc(N(CCO)CCO)c3ccccc3n2)o1` stands -41.8% (active); under `COC(=O)c1ccccc1C(=O)c1c(C)cc(C)cc1C`, 100% (inactive); under `Cc1ccc(O)c(N)c1`, 106% (inactive).
`CC(=O)c1cccc(N(C)S(=O)(=O)c2ccc(C)cc2)c1`: the growth is 102% (inactive).
